Records with an inconclusive call do not appear. Where a call stands in place of a potency, no number is given. Activity calls are given as the source filed them. The call rests on the fitted dose curve; in most records, active means well fitted inhibition curve with a large enough effect; inconclusive means small, poorly fitted or top-dose-only effect; inactive means no such curve, though single readings can be large or run the other way.
Potency means the concentration at half of the fitted maximal effect.

A short description of the experiment: Primary qHTS for inhibitors of nuclear receptor binding SET domain protein 2 (NSD2) in an RCH-ACV wild type WT cells (2C) (AID 1645877). Further: nearly all actives have a fitted effect of over 70% in size. Conditions: RCH-ACV (leukaemia line) NSD2 WT (2C) viability, CellTiter-Glo, 72 h; series mostly up to 44.9 µM. (Quantitative high-throughput screening tests each substance at several concentrations.)
With `C=C[C@@]12COC(=O)C(=C)C1[C@@H](O)[C@H](C(=C)C(=O)OC)[C@@H](OC(=O)C(=C)CO)C2` (stereo partly specified), the Potency was 7.09 µM (active). Consider `CC1(C)CCC[C@@]2(C)C1[C@H](OC(=O)/C=C/C=C/C(=O)O)C=C1COC(=O)[C@@]12O` (stereo partly specified), for which the Potency result is “inactive”. For `CC(C)=CCC/C(C)=C/CO[C@@H]1O[C@H](CO)[C@@H](O)[C@H](O)[C@H]1O`, the Potency result was “inactive”. On to `C=CC1C(OC2OC(CO)C(O)C(O)C2O)OC=C(C(=O)OC)C1CC1CC(=O)CC(CCc2ccc(O)cc2)O1` (stereo unspecified), for which the Potency result was “inactive”. For the compound `COc1cc(C(=O)O)ccc1OC1OC(CO)C(O)C(O)C1O` (stereo unspecified), the Potency result was “inactive”. Turning to `CC(=O)O[C@@H]1[C@@H](OC(=O)/C=C/c2ccccc2)[C@@H](OC(C)=O)[C@H](O[C@H]2[C@@H]3C=CO[C@@H](O[C@@H]4O[C@H](CO)[C@@H](O)[C@H](O)[C@H]4O)[C@@H]3[C@@]3(CO)O[C@@H]23)O[C@H]1C`, the Potency entry was “inactive”. On to `CCOc1cc(C)c(Cl)cc1S(=O)(=O)n1cnc2ccccc21`, for which the Potency result was “inactive”.

In the case of `CC(=O)OC1CC2(C)C3=CCC4(C)C5C(O)C(O)C(C(C)C)C5(C)CCC4(C)C3CCC2C(C)(C)C1OC1OC(CO)C(O)C(O)C1O` (stereo unspecified), the Potency entry was “inactive”. In the case of `CC1(C)CC[C@]2(C(=O)O)CC[C@]3(C)C(=CCC4[C@@]5(C)CC[C@H](O[C@@H]6O[C@H](C(=O)O)[C@@H](O[C@@H]7OC[C@@H](O)[C@H](O)[C@H]7O)[C@H](O)[C@H]6O)C(C)(C)C5CC[C@]43C)C2C1O` (stereo partly specified) it was “inactive”; in that of `C=C1CCC2C(C)(C(=O)O)CCCC2(C)C1CC/C(=C\CO)CO` (stereo unspecified), “inactive”. In the case of `C[C@@]1(O)[C@H](O)[C@@H](CO)O[C@H]1n1ccc(N)nc1=O` it was 23 µM (active).

The record behind these values is PubChem BioAssay (NCATS).
